# Results reported in PubChem BioAssay AID720524 (National Center for Advancing Translational Sciences (NCATS), 2013).
# Hit rate of the full screen: of about 1,400 compounds, about 1,000 (71%) were called active. Roughly 12% stayed inconclusive and do not appear here. The call rests on the fitted dose curve; in most records, active means well fitted inhibition curve with a large enough effect; inconclusive means small, poorly fitted or top-dose-only effect; inactive means no such curve, though single readings can be large or run the other way. So high a share suggests a set chosen from earlier hits. Not all results are given here.
# Assay: Nrf2 qHTS screen for inhibitors: Nrf2 A549 ARE-Fluc Confirmation Assay for Hit Validation; further: nearly all actives have a fitted effect of over 65% in size
# Conditions: A549 ARE-firefly luciferase reporter, luminescence
# Description: Nrf2 is a transcription factor that maintains cellular redox homoestasis and protects cells from xenobiotics. Nrf2 binds to the antioxidant response element (ARE) to induce gene expression of a broad spectrum of genes that encode for antioxidants. […] Finding a small molecule that act as an inhibitor of Nrf2 function would represent a novel therapeutic target that could lead to improvement in survival of patients undergoing chemo- and/or radio- therapy.
# In collaboration with the Biswal laboratory, a cell based, luminescence assay (BugLite) was developed to detect the Nrf2 activity using the A549 ARE_Fluc cells (AID 493153). This assay was coupled with a fluorescence based (CellTiter Fluor) cytotoxicity assay to identify and exclude toxic compounds. This coupled assay was used to evaluate selected compounds for hit validation. The data herein is the result of the BugLite assay where decrease in luminescence signal = inhibition of Nrf2 activation. Inhibition is the desired outcome for this assay.
# NIH Chemical Genomics Center [NCGC]
# NIH Molecular Libraries Probe Centers Network [MLPCN]
# Assay Submitter (PI): Shyam Biswal, Johns Hopkins University
# [1] Shibata T., et al., Genetic alteration of Keap1 confers constitutive Nrf2 activation and resistance to chemotherapy in gallbladder cancer. Gastroenterology, 2008.
# [2] Sjoblom T., et al., The consensus coding sequences of human breast and colorectal cancers. Science, 2006.
# Five uL of cell suspension was dispensed into 1536-well white TC-treated plate using the Kalypsys dispenser to achieve a density of 5000 cells/well in all columns except column 1. The plates were incubated at 37deg C at 5% CO2 for 2 hours before 23 nL of compounds were added with the Kalypsys pin tool equipped with a 1,536-pin array. The control compounds Budesonide and Staurosporine were added at a concentration of 2mM. Budesonide was also added as a 1:10 titration, starting at 200uM, to achieve the dose-response control signal. The plates were incubated for 18-24 hour at 37deg C, 5% CO2 followed by a 5ul addition of 5% FBS OPTI-MEM growing media in column 1 as negative control. One microliter of 5x CellTiter Fluor (Promega) was added to each well and the assay plates were incubated at 37deg C, 5% CO2 for 30 minutes. The fluorescence signal was read using the PerkinElmer ViewLux plate reader (Ex = 405 nm /Em = 525 nm) for a 3 second exposure. After the signal was taken, 3 uL of 3x BugLite was dispensed into all wells. The plates were then incubated at room temperature for 15 minutes. A second ViewLux read (40 sec exposure) was performed to detect the luminescence signal. Cytotoxicity was assessed through the first fluorescent read while biochemical activity against Nrf2 was measured in the luminescent read. The data was normalized to the positive and negative controls.
# Potency means the concentration at half of the fitted maximal effect.
row,Compound,Potency
1,CCC(C)(O)C(=O)OC1C(=O)OC2CC3C(C)=CC(=O)C(O)C3(C)C3C4(O)OCC23C1C(C)C4O (stereo not given),580 nM (active)
2,COC1C(O)C(C)OC(OC2CCC3(C=O)C(CCC4C3CCC3(C)C(C5=CC(=O)OC5)CCC43O)C2)C1O (stereo not given),11.6 nM (active)
3,c1ccc2c(c1)[I+]c1ccccc1-2,206 nM (active)
4,CC[C@H]1CN2CCc3cc(OC)c(OC)cc3[C@@H]2C[C@@H]1C[C@H]1NCCc2cc(OC)c(OC)cc21,146 nM (active)
5,C[C@]12CC[C@H](O)C[C@H]1CC[C@@H]1C2CC[C@]2(C)[C@@H](C3=CC(=O)OC3)[C@@H](O)C[C@]12O (stereo not given in full),1640 nM (active)
